HIV RNase H inh-1 = inhibitors of HIV-1 reverse transcriptase RNase H. P04585. RT-RNase H RNA/DNA duplex cleavage, fluorescence. inhibition, % at 10 µM. hit rate 1.9% among 65,000; in the data active = inhibition above about 50%
HIV RNase H inh-2 = confirmation of HIV-1 reverse transcriptase RNase H inhibitors | shares compounds with HIV RNase H inh-1 | Recombinant RT RNase H, fluorescent RNA/DNA duplex cleavage | inhibition, % at 10 µM | hit rate 39% among 1,000; in the data active = inhibition above about 48%
Hits are given with their value; 0 = inactive; ? = inconclusive. The entries come from a sample that favours hits as a whole.

SMILES	HIV RNase H inh-1	others
O=C(CSc1nc2cc(S(=O)(=O)N3CCOCC3)ccc2o1)NC1CCCc2ccccc21 (centres undefined)	85	HIV RNase H inh-2=?
C=CCn1c(-c2ccoc2)n[nH]c1=S	0
CCOc1ccc(NC(=O)CSc2nnc(COc3c(C)cccc3C)o2)cc1	0
COc1cc(C2C(C#N)=C(N)Oc3cc(C)n(Cc4ccccn4)c(=O)c32)cc2c1OCO2 (centres undefined)	0
Cc1cc(C(=O)Nc2ccccc2C#N)n(-c2ccccc2)n1	0
CC1CCC(C(C)C)C(OC(=O)CSc2n[nH]c(=O)[nH]c2=O)C1 (centres undefined)	0
CC(NC(=O)Cc1ccc(F)cc1)C(c1cccs1)N1CCN(C)CC1 (centres undefined)	0
CC1(C)Cc2nc3sc4c(SCC(=O)NCc5ccco5)ncnc4c3cc2CO1	0
COCCOc1ccc(C(F)(F)F)cc1NC(=O)COC(=O)c1c(C)noc1C	0
O=c1c2ccccc2n2nnnc2n1-c1ccccc1	0
COc1cccc(C(=O)Nc2ccccc2N2CCOCC2)c1	0
Cc1ccc(NC(=O)CCNS(=O)(=O)c2cccc3nonc23)cc1	0
Cc1cc(C)cc(Nc2ncc3c(n2)CC(c2ccco2)CC3=O)c1 (centres undefined)	0
CC(C)Oc1snc(Cl)c1C(N)=O	0
Cc1ccccc1-n1nnnc1SC1CCOC1=O (centres undefined)	0
COc1ccc(C2OC(=O)CC2C(=O)NC2CCCCCC2)cc1OC (centres undefined)	0
CC1(CC(=O)O)C(=O)N=C2C=CC=CN21 (centres undefined)	0
CCOC(=O)c1sc(NC(=O)C(CC)Sc2nnc3c4ccccc4n(CC)c3n2)nc1C (centres undefined)	0
CCOC(=O)c1c(NC(=O)c2nn(CC)cc2Br)sc2c1CCCCC2	88	HIV RNase H inh-2=0
OCCN1CCN(c2ncnc3c2sc2nc(N4CCOCC4)c4c(c23)CCC4)CC1	0
COc1ccc(C2C(=O)N(C3CCCCC3)CC(=O)N2CCc2ccccc2)cc1OC (centres undefined)	0
COc1ccc2nc(C)c(C(=O)OCCN(C)C)cc2c1	0
COc1ccc(N2C(=O)C3CCCN3C2c2ccccc2)cc1Cl (centres undefined)	0
CSc1nc2[nH]c3c(c2c2nncn12)CC(C)(C)OC3	0
Cc1cc(C)c2cc(C#N)c(SCC(=O)NCc3ccco3)nc2c1	72	HIV RNase H inh-2=0
SMILES	HIV RNase H inh-1	others
N#Cc1cc2c(=O)n3ccccc3nc2n(Cc2cccnc2)c1=O	0
COc1ccc(CCn2c(=N)c(C#N)cc3c(=O)n4ccccc4nc32)cc1	55	HIV RNase H inh-2=0
CC(C)c1nc2sc3c(SCC(=O)NCc4ccco4)ncnc3c2c2c1CCC2	71	HIV RNase H inh-2=35
Cc1ccc(NC(=O)CSc2nnc(-c3ccc(S(=O)(=O)N4CCCC4)cc3)o2)cc1C	70	HIV RNase H inh-2=69
O=C(Nc1ccc(N2CCN(C(=O)c3ccco3)CC2)cc1)c1ccc(F)cc1	0
COC(=O)C(CCCCNC(=O)OCc1ccccc1)NC(=O)CN (centres undefined)	0
Cc1ccc(NS(=O)(=O)c2ccc(C(=O)N3CCCN(C)CC3)cc2)cc1	0
CC1(C)Cc2[nH]c(=S)c(C#N)cc2CO1	70	HIV RNase H inh-2=65
CCN(CCNC(=O)c1cc(C)nn1-c1ccccc1)c1ccccc1	0
Cc1ccc(-n2c(SCC(=O)Nc3ccc4c(c3)OCCO4)nnc2-c2ccco2)cc1	0
CCSc1nc2c(cnn2-c2ccc(C)c(C)c2)c(=O)[nH]1	0
CC1CC(C)CN(c2nc3c(c(=O)[nH]c(=O)n3C)n2CCSc2nc3ccccc3o2)C1 (centres undefined)	0
CCOc1ccccc1N(C(=O)CNC(=O)c1ccco1)C(C(=O)NC(C)(C)C)c1ccncc1 (centres undefined)	0
CCOC(=O)Cn1cnc2sc3c(c2c1=O)CCC3	0
O=C(CSc1ncc(-c2ccc(F)cc2)[nH]1)NCc1ccco1	0
CCOC(=O)c1nn(-c2ccccc2)c(C#N)c1NC(=O)c1nn(CC)cc1Br	0
CN(C)CCCNc1oc(-c2cccc(Cl)c2)nc1C#N	0
CCn1c(SCC(=O)NCCc2ccc(F)cc2)nnc1-c1cccs1	0
Cn1nnc2cc(C(=O)NCc3ccco3)ccc21	0
CCOCCn1c(SC)nc2c1c(=O)[nH]c(=O)n2C	59	HIV RNase H inh-2=0
COc1ccc(N=c2oc3c(OC)cccc3cc2C(=O)NCc2ccco2)cc1OC	0
COC(=O)Nc1sc2c(c1C(=O)NCc1ccco1)CCC2	0
CCCCOCCCn1c(-c2ccco2)nc2nc3ccccc3nc21	0
CCOC(=O)c1ccc(NC(=O)c2nn(CC)cc2Br)cc1	0
N#Cc1c(N)sc2c1CCCCCC2	0
SMILES	HIV RNase H inh-1	others
Cc1[nH]c2ccc(CNS(=O)(=O)c3ccc(S(=O)(=O)N4CCOCC4)cc3)cc2c1C	0
N#CCSc1nnc(COc2ccc3ccccc3c2)o1	0
CCOc1ccc2[nH]c(=O)c(CN(CCO)C(=O)CC)cc2c1	0
CC(=O)Oc1c(Cl)c(N2CCOCC2)c(OC(C)=O)c2ccccc12	0
Cc1cc2oc(=O)cc(COC(=O)c3cccc(N(C)C)c3)c2cc1C	0
COc1ccc(N2CCN(Cc3cc(=O)oc4cc(C)c(Cl)c(C)c34)CC2)cc1	72	HIV RNase H inh-2=68
Cc1noc(C)c1COC(=O)CCCc1c[nH]c2ccccc12	0
COC(=O)c1ccc(C)c(NS(=O)(=O)c2ccc(OC)cc2)c1	0
O=C(C1CCCN(c2ncccn2)C1)N1CCc2ccccc21 (centres undefined)	0
Cc1c(C(=O)N2CCCCC2)sc(N)c1C#N	0
COc1cccc(CSc2nnc(-c3ccco3)n2C)c1	0
COc1cccc(-c2cc(C(=O)Nc3ccc(OC)c(OC)c3)no2)c1	0
CCc1nn(C(C)C(=O)NC(C)CCc2ccco2)c(=O)c2cc3occc3n12 (centres undefined)	0
Cc1ccccc1-n1c(SCC(=O)c2cc(C)n(C)c2C)nnc1-c1ccncc1	0
COCCCn1c(SCC(=O)NCc2ccco2)nc2sc3c(c2c1=O)CCC3	0
COCCNC(=O)c1ccc2c(c1)nc(C)n2-c1cc(OC)c(OC)c(OC)c1	0
Cc1nn(-c2ccccc2)c(C)c1NS(=O)(=O)c1ccccc1	0
O=C(NCc1ccco1)c1cccnc1-c1nc2ccccc2s1	85.4	HIV RNase H inh-2=63.0
Cc1c(NC(=O)Oc2ccccc2)sc(=S)n1C	59	HIV RNase H inh-2=0
CCn1c2ccccc2c2nc3cc(S(=O)(=O)N4CCOCC4)ccc3nc21	98.3	HIV RNase H inh-2=52.1
Nc1c(S(=O)(=O)c2cccc(Cl)c2)c2nc3ccccc3nc2n1/N=C/c1ccc(O)c(O)c1	92.3	HIV RNase H inh-2=57.7
Cc1ccc2c(c1)[nH]c1c(=O)n(CCN3CCCCC3)cnc12	0
COC(=O)c1oc2ccc(Br)cc2c1NC(=O)c1ccccc1	59	HIV RNase H inh-2=76
O=C(NC1CCCCC1)Nn1c(-c2ccccc2)nc2ccccc2c1=O	0
CCOC(=O)c1cnc2nc[nH]n2c1=O	0
COCCOC(=O)c1c(C)nc(SCC(=O)Nc2ccc(C)cc2)c(C#N)c1-c1ccco1	0
CCOC(=O)c1c(NC(=O)c2ccc(-n3cnnn3)cc2)sc2c1CCCC2	86	HIV RNase H inh-2=96
CCc1nnc(NC(=O)CSc2nnc(CNc3ccc(Cl)cc3)o2)s1	0
CCCOC(=O)NC(CC)COC(=O)Nc1cc(C)ccc1C (centres undefined)	93	HIV RNase H inh-2=0
O=C(Nc1ccccc1F)N(CCCN1CCOCC1)Cc1cc2cc3c(cc2[nH]c1=O)OCCO3	0
